A number with no mark means an inactive call.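 Rule for the calls: active = growth AUC significantly below the DMSO wells by Dunnett test; inactive = the rest.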
Assays:
Experiment in all cases: relative growth (AUC of 72 h growth curve relative to DMSO control, dAUC) (ratio); higher = more growth (less inhibition), active = hit call of the paper
Details in all cases: 20 µM
[1] = tested on: Aeromonas 1 (Aeromonas sp. AE235)
Procedure, shortened: (§1)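 Bacterial isolates from Icelandic stream sediments and Silwood Park soil, plus whole sediment communities, were grown to carrying capacity in Luria–Bertani medium, then diluted 1:100 into 96-well plates with each chemical at 20 µM (1% DMSO). A600 was read hourly for 72 h on a plate reader, with brief shaking before each read. Relative growth (dAUC) is the spline-integrated area under the growth curve, averaged over three biological replicates and divided by the mean of the DMSO controls.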

[2] = tested on: Aeromonas 2 (Aeromonas sobria)
Procedure, shortened: as §1

[3] = tested on: Aeromonas 3 (Aeromonas popoffii)
Procedure, shortened: as §1

[4] = tested on: Argrobacterium 1 (Agrobacterium sp.)
Procedure, shortened: as §1

[5] = tested on: Arthrobacter 1 (Arthrobacter humicola)
Procedure, shortened: as §1

[6] = tested on: Arthrobacter 2 (Arthrobacter humicola)
Procedure, shortened: as §1

[7] = tested on: Arthrobacter 3 (Arthrobacter sp.)
Procedure, shortened: as §1

Community 4 = tested on: Community 4
Procedure, shortened: as §1

Community 6 = tested on: Community 6
Procedure, shortened: as §1

Community 7 = tested on: Community 7
Procedure, shortened: as §1

Community 8 = tested on: Community 8
Procedure, shortened: as §1

Community 9 = tested on: Community 9
Procedure, shortened: as §1

[8] = tested on: Flavobacterium 1 (Flavobacterium glaciei)
Procedure, shortened: as §1

[9] = tested on: Flavobacterium 2 (Flavobacterium succinicans)
Procedure, shortened: as §1

[10] = tested on: Hymenobacter 1 (Hymenobacter glaciei)
Procedure, shortened: as §1

[11] = tested on: Microbacterium 1 (Microbacterium arborescens)
Procedure, shortened: as §1

[12] = tested on: Neobacillus 1 (Neobacillus soli)
Procedure, shortened: as §1

[13] = tested on: Oryzobacter 1 (Oryzobacter terrae)
Procedure, shortened: as §1

[14] = tested on: Paenibacillus 1 (Paenibacillus castaneae)
Procedure, shortened: as §1

Row | SMILES | relative growth [1] | relative growth [2] | relative growth [3] | relative growth [4] | relative growth [5] | relative growth [6] | relative growth [7] | relative growth (Community 4) | relative growth (Community 6) | relative growth (Community 7) | relative growth (Community 8) | relative growth (Community 9) | relative growth [8] | relative growth [9] | relative growth [10] | relative growth [11] | relative growth [12] | relative growth [13] | relative growth [14]
1 | CC(C)N1C(=O)N(c2ccccc2)CS/C1=N\C(C)(C)C | 1.04 | 1.1 | 1.01 | 1.07 | 0.994 | 0.59 (active) | 0.868 | 1.02 | 1.02 | 1.09 | 1.08 | 1.03 | 0.891 | 0.947 | 1.06 | 1.07 | 0.906 | 0.973 | 1
2 | Cc1cc(C)nc(Nc2ccccc2)n1 | 0.974 | 0.977 | 1.07 | 0.874 | 0.948 | 0.929 | 1.03 | 0.984 | 1.04 | 1.09 | 1.03 | 1.03 | 1.01 | 0.983 | 1.1 | 1.03 | 0.999 | 0.978 | 0.762
3 | N#Cc1c[nH]cc1-c1cccc2c1OC(F)(F)O2 | 0.982 | 0.92 | 0.986 | 0.99 | 0.868 | 0.824 | 0.882 | 0.977 | 0.93 | 1.12 | 1.02 | 0.914 | 0.83 | 0.856 | 0.958 | 1.01 | 0.915 | 1.14 | 0.904
4 | CCNC(=O)NC(=O)/C(C#N)=N/OC | 0.983 | 0.967 | 0.988 | 1.01 | 0.901 | 0.894 | 0.975 | 0.963 | 1 | 1.13 | 1.02 | 0.993 | 1.01 | 0.994 | 1.02 | 0.986 | 0.997 | 0.977 | 0.994
5 | CCOCN(C(=O)CCl)c1c(C)cccc1CC | 0.953 | 0.938 | 0.964 | 1.02 | 0.999 | 0.858 | 1.02 | 0.952 | 0.921 | 0.976 | 1.02 | 1.06 | 1.05 | 0.946 | 0.969 | 1.06 | 0.667 (active) | 1.04 | 0.928
6 | CC(C)OC(=O)Nc1cccc(Cl)c1 | 0.932 | 0.969 | 1.05 | 0.93 | 0.95 | 1 | 0.964 | 1.11 | 1.13 | 1.07 | 1.01 | 1.09 | 0.971 | 1.03 | 1.09 | 1.04 | 1.09 | 0.999 | 1.12
7 | Oc1ccc(Cl)cc1Cc1cc(Cl)ccc1O | 0.522 (active) | 0.00195 (active) | 0.275 (active) | 0.959 | 0.00578 (active) | 0.00499 (active) | 0.011 (active) | 0.664 | 0.496 (active) | 0.862 | 0.654 (active) | 0.327 (active) | 0.0108 (active) | 0.00242 (active) | 0.0173 (active) | 0.869 | 0.731 (active) | 0.00429 (active) | 0.00339 (active)
8 | CO/C=C(/C(=O)OC)c1ccccc1COc1cccc(C(F)(F)F)n1 | 0.992 | 0.905 | 0.97 | 1.06 | 0.923 | 0.886 | 1.02 | 0.935 | 0.929 | 1.04 | 1 | 0.987 | 0.911 | 0.962 | 1.06 | 0.997 | 1.01 | 0.944 | 1.01
9 | Cc1nc(N(C)C)nc(OC(=O)N(C)C)c1C | 0.991 | 0.948 | 0.968 | 0.962 | 0.924 | 0.847 | 0.932 | 0.871 | 0.942 | 1.12 | 0.951 | 0.938 | 0.924 | 0.965 | 0.864 | 0.988 | 0.928 | 0.936 | 0.942
10 | COP(=S)(OC)Oc1ccc(SC)c(C)c1 | 1.02 | 0.974 | 1.03 | 1.05 | 1.17 | 0.942 | 1.01 | 0.985 | 1.05 | 0.973 | 1 | 1.02 | 0.934 | 0.998 | 1.01 | 0.99 | 0.955 | 1.02 | 1.02

Source: the supplement of paper PMC12067926
